PubChem BioAssay
Active and inactive are the calls of the source.

What was measured:
[1] = tested on: Plasmodium falciparum Sir2 (PF13_0152, Sir2A); test: Plasmodium falciparum Sir2A binding compounds – biochemical, small-molecule microarray, 635 nm fluorescence, primary screen (AID 1098); settings: fluorescence 635 nm, higher = more signal;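 note: score merges spot fluorescence intensity with its signal-to-noise ratio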
[2] = probe aDKK1 binding to arrayed compounds – biochemical, biotinylated probe, 635/667 nm fluorescence, primary screen (AID 1099); settings: small-molecule microarray, higher = more signal;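 note: score merges 667nm spot fluorescence with signal to noise across triplicate slides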
[3] = probe aCHRDL2 binding to arrayed compounds – biochemical, biotinylated probe, 635/667 nm fluorescence, primary screen (AID 1100); settings: small-molecule microarray, higher = more signal
[4] = change in splice reporter luminescence, either direction, cell-based, HEK293, spliceosome inhibition project, primary screen (AID 1101); settings: HEK293 splicing luciferase reporter, 24 h, higher = more signal, called active from +8 up or from −8 down;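 note: HEK293 cells carrying a splicing-competent luciferase reporter gene; test concentration not given here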
[5] = molecular target: Fibroblast growth factor 10 (Homo sapiens) (UniProt O15520); test: compounds binding fibroblast growth factor 10 – biochemical, small-molecule microarray, 635 nm fluorescence, primary screen (AID 1102); settings: FGF10 binding, fluorescence 635 nm, higher = more signal
Chain of Fibroblast growth factor 10 (Homo sapiens) (O15520 whole entry, looked up): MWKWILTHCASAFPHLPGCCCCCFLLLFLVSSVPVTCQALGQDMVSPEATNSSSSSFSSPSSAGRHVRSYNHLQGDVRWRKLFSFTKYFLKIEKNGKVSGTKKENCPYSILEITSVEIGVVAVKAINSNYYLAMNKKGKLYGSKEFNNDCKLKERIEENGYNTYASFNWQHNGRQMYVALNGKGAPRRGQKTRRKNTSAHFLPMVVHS

[6] = tested on: glycogen synthase kinase-3 (GSK3A per assay name; protocol says GSK3B); test: compounds binding glycogen synthase kinase-3 – biochemical, small-molecule microarray, 635 nm fluorescence, GSK3A, primary screen (AID 1103); settings: fluorescence 635 nm, higher = more signal; note: the record names both GSK3A and GSK3B
[7] = molecular target: Epidermal growth factor receptor (Homo sapiens) (UniProt P00533); test: compounds binding epidermal growth factor receptor – biochemical, small-molecule microarray, 635 nm fluorescence, primary screen (AID 1104); settings: EGFR binding, higher = more signal;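 note: score merges 667 nm emission intensity with spot signal to noise over triplicate slides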
Chain of Epidermal growth factor receptor (Homo sapiens) (P00533 whole entry, looked up): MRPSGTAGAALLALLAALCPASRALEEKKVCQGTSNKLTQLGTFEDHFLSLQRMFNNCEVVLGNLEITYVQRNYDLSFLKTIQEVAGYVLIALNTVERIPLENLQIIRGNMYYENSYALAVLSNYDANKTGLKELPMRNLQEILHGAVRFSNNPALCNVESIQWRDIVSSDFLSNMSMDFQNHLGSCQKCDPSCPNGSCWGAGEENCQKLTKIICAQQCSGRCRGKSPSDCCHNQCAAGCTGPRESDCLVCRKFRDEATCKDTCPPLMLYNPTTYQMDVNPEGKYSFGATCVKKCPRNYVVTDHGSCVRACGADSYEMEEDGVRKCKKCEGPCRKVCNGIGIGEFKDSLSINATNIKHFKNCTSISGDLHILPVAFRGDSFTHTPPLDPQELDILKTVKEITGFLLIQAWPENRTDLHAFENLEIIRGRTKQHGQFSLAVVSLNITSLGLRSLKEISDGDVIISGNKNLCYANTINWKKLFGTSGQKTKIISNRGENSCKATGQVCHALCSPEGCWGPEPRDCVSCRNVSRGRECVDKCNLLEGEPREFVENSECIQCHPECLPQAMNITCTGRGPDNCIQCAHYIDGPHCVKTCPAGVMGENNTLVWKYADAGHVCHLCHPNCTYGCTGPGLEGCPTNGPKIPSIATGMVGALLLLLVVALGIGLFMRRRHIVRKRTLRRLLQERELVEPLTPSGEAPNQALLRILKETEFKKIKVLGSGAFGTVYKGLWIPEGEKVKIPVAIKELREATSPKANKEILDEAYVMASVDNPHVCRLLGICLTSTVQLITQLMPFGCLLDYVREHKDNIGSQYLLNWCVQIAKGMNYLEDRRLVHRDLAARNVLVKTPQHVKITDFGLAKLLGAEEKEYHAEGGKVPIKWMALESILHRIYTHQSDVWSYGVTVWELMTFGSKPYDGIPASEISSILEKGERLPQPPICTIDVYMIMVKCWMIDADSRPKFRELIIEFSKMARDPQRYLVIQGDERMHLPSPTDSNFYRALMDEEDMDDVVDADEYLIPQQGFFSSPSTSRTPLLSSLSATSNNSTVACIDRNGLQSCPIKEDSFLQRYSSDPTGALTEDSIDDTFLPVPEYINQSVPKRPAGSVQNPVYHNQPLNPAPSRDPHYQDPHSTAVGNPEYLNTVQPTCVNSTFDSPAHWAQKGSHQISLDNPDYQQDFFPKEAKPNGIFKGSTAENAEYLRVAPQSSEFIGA

[8] = molecular target: Follistatin-related protein 3 (Homo sapiens) (UniProt O95633); test: compounds binding follistatin-related protein 3 – biochemical, small-molecule microarray, 635 nm fluorescence, primary screen (AID 1105); settings: FSTL3 binding, higher = more signal;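 note: score merges emission near 667 nm and signal to noise per printed spot across three slides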
Chain of Follistatin-related protein 3 (Homo sapiens) (O95633 whole entry, looked up): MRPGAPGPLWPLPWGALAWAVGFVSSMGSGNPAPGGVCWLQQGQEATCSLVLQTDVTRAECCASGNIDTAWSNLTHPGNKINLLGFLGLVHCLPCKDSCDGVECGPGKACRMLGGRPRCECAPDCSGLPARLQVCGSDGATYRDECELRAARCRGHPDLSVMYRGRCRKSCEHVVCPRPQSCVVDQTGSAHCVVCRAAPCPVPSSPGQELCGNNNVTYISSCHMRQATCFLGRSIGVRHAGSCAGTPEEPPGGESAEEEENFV

[9] = molecular target: Dickkopf-related protein 1 (Homo sapiens) (UniProt O94907); test: small molecules binding DKK1 protein – biochemical, small-molecule microarray, 635 nm fluorescence scan, primary screen (AID 1106); settings: higher = more signal;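 note: score merges emission near 667 nm with signal to noise over three replicate slides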
Chain of Dickkopf-related protein 1 (Homo sapiens) (O94907 whole entry, looked up): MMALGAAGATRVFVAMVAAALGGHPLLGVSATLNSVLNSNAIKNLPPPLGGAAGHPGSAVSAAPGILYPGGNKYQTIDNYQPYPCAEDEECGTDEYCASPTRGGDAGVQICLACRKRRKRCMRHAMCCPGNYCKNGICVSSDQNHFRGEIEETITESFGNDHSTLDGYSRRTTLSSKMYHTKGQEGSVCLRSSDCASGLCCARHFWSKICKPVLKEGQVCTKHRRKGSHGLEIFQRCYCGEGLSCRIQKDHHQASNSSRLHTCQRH

[10] = tested on: Inhibin beta A chain (activin A); test: small molecules binding activin A – biochemical, small-molecule microarray, 635 nm fluorescence scan, primary screen (AID 1107); settings: INHBA, higher = more signal;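 note: mouse activin A protein probed at 4.33 µg/mL on printed slides; score merges bound-protein fluorescence near 667 nm with spot signal-to-noise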
[11] = tested on: Human papillomavirus type 1a protein E7 (residues 44-93); test: small molecules binding HPV E7 44-93 – biochemical, small-molecule microarray, residues 44-93, 635 nm fluorescence, primary screen (AID 1108); settings: fluorescence 635 nm, higher = more signal;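 note: E7 fragment applied at 1 µg/mL in TBST for 1 h at 4 C; score combines spot fluorescence with its signal to noise ratio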
[12] = hepatitis C replication reporter changes, two-sided – Huh7 cells, luciferase reporter, HCV replication inhibitor project, primary screen (AID 1109); settings: Huh7 HCV replicon luciferase reporter, 48 h; higher = more signal;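 note: huh7 hepatoma cells harbouring a luciferase neomycin HCV replicon reporter; luciferase luminescence as measure of HCV replicon replication; test concentration not given here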
[13] = molecular target: Left-right determination factor 2 (Homo sapiens) (UniProt O00292); test: small molecules binding LEFTY2 protein – biochemical, small-molecule microarray, 635 nm fluorescence scan, primary screen (AID 1110); settings: higher = more signal
Chain of Left-right determination factor 2 (Homo sapiens) (O00292 whole entry, looked up): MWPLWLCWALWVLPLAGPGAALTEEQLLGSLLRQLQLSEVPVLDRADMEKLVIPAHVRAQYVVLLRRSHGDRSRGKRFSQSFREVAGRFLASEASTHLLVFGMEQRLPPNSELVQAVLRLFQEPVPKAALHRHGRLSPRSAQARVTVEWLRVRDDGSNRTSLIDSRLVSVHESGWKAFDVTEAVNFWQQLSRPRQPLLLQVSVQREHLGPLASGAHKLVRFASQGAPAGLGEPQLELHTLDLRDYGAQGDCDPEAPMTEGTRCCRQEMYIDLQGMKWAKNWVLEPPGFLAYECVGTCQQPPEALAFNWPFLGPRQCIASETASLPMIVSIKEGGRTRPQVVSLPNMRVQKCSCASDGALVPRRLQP

[14] = molecular target: Calmodulin-1 (Homo sapiens) (UniProt P0DP23); test: small molecules binding calmodulin-1 with EGTA – biochemical, small-molecule microarray, Cy5-labelled CALM1, profiling panel (AID 1111); settings: Cy5-CALM1 binding fluorescence, higher = more signal;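 note: labelled calmodulin applied in Tris saline Tween buffer holding calcium plus EGTA and DTT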
[15] = molecular target: Calmodulin-1 (Homo sapiens) (UniProt P0DP23); test: small molecules binding Ca-loaded calmodulin-1 – biochemical, small-molecule microarray, Cy5-labelled CALM1, plus calcium, artefact control for SMM control-protein annotation, profiling panel (AID 1112); settings: Cy5-CALM1 binding fluorescence, higher = more signal;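 note: score merges spot fluorescence with signal to noise from triplicate slides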
[16] = probe aWnt5a binding to arrayed compounds – biochemical, biotinylated probe, 635/667 nm fluorescence, primary screen (AID 1113); settings: small-molecule microarray, higher = more signal;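 note: score merges 667 nm fluorescence intensity with signal-to-noise per printed feature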
[17] = probe aShh binding to arrayed compounds – biochemical, biotinylated probe, 635/667 nm fluorescence, primary screen (AID 1114); settings: small-molecule microarray, higher = more signal;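 note: probe is biotin-labelled aShh protein from a stem cell growth factor screen; measures binding of labelled protein to compounds printed on the slide; score merges feature fluorescence at 667 nm with signal-to-noise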
[18] = probe aNog binding to arrayed compounds – biochemical, biotinylated probe, 635/667 nm fluorescence, primary screen (AID 1115); settings: small-molecule microarray, higher = more signal;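 note: probe is biotinylated aNog protein used at 0.15 µg/mL for 1 h at 4 C; z-score combines 667 nm fluorescence of each spot with its signal to noise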
[19] = molecular target: Torsin-1A-interacting protein 1 (Homo sapiens) (UniProt Q5JTV8); test: compound microarray binding of lysate hLAP1 – cell lysate, small-molecule microarray, COS7 lysate, 635/667 nm fluorescence, primary screen (AID 1116); settings: 635 nm fluorescence, higher = more signal
Chain of Torsin-1A-interacting protein 1 (Homo sapiens) (Q5JTV8 whole entry, looked up): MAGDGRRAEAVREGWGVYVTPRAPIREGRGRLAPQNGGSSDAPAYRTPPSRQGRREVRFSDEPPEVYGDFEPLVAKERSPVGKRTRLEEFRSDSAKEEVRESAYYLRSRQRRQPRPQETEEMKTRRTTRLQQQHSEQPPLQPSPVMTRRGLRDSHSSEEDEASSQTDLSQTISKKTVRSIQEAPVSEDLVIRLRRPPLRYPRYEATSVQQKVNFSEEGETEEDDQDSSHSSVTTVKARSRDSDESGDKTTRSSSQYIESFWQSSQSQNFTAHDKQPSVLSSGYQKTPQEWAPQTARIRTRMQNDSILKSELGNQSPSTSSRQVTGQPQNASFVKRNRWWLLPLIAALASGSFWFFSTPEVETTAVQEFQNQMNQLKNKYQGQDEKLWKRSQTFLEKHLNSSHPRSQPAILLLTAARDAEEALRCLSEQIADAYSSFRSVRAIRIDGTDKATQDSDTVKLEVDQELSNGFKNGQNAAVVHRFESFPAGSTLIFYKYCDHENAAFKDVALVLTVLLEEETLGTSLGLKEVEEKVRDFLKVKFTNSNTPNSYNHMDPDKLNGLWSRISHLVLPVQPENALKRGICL

[20] = molecular target: Alpha-bungarotoxin (Bungarus multicinctus) (UniProt P60615); test: compounds binding labelled alpha-BTX control protein – biochemical, small-molecule microarray, Alexa647 label, 635/667 nm fluorescence, artefact control for SMM control protein annotation, profiling panel (AID 1117); settings: alpha-BTX-A647 binding fluorescence, higher = more signal
Chain of Alpha-bungarotoxin (Bungarus multicinctus) (P60615 whole entry, looked up): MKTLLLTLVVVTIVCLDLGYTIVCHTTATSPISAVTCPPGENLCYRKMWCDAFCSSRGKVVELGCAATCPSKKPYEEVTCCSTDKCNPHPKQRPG

`C=CCC(OC(C)=O)[C@@H]1[C@@H](N(Cc2cccc3ccccc23)C(=O)Cc2ccc(OC)cc2)c2cc(OCCCO)ccc2N1C(=O)c1ccc2ccccc2n1` (stereo not given in full) gave a composite z-score [1] of -0.316, a composite z-score [2] of -0.0805 and a composite z-score [3] of 0.144. For the same compound, the z-score [4] was -0.326 (inactive), the composite z-score [5] was 0.103 and the composite z-score [6] was -0.135. The composite z-score [7] was 0.124, the composite z-score [8] was 0.484 and the composite z-score [9] was -0.0462. For the same compound, the composite z-score [10] was 1.33, the composite z-score [11] was 0.26 and the z-score [12] was -0.043. For the same compound, the composite z-score [13] was 0.172, the composite z-score [14] was 0.0729 and the composite z-score [15] was 0.259. For the same compound, the composite z-score [16] was 0.0132, the composite z-score [17] was -0.17 and the composite z-score [18] was -0.456. It also gave a composite z-score [19] of 0.307 and a composite z-score [20] of 0.472.
Work on `CCOC(=O)C[C@H]1[C@H](OC(=O)c2ccccc2-c2ccccc2)[C@@H](NC(=O)C2CCCCC2)c2cc(OCCCO)ccc2N1C(=O)Cc1ccc(OC)cc1` yielded a composite z-score [1] of -0.0395, a composite z-score [2] of -0.189 and a composite z-score [3] of 0.0017. The z-score [4] was -0.0496 (inactive), the composite z-score [5] was 0.0134 and the composite z-score [6] was -0.625. For the same compound, the composite z-score [7] was 0.0178, the composite z-score [8] was 0.138 and the composite z-score [9] was -0.259. For the same compound, the composite z-score [10] was 0.489, the composite z-score [11] was -0.312 and the z-score [12] was -1.44. The composite z-score [13] was -0.0221, the composite z-score [14] was -0.0561 and the composite z-score [15] was -0.326. For the same compound, the composite z-score [16] was -0.12, the composite z-score [17] was -0.2 and the composite z-score [18] was -0.136. For the same compound, the composite z-score [19] was 0.3 and the composite z-score [20] was -0.0654.
In the case of `CC1CC/C=C\[C@H]2OC34C=CCN(C(C)C)C(=O)[C@H]3N(CCCCCCO)C(=O)[C@@H]4C2C(=O)O1` (stereo not given in full), the composite z-score [1] is reported as 0.733, the composite z-score [2] is reported as -0.242 and the composite z-score [3] is reported as 0.417. For the same compound, the z-score [4] was -0.935 (inactive), the composite z-score [5] was -1.16 and the composite z-score [6] was -1.22. For the same compound, the composite z-score [7] was -0.755, the composite z-score [8] was -0.931 and the composite z-score [9] was -1.24. For the same compound, the composite z-score [10] was 0.25, the composite z-score [11] was -1.9 and the z-score [12] was -0.729. For the same compound, the composite z-score [13] was -0.83, the composite z-score [14] was -0.295 and the composite z-score [15] was 0.571. It also gave a composite z-score [16] of -0.15, a composite z-score [17] of -0.117 and a composite z-score [18] of 0.0595. The composite z-score [19] was -0.673 and the composite z-score [20] was -0.706.
With `C[C@@H]1ON(c2ccc(C(=O)OC(C)(C)C)cc2)[C@H](c2ccc(O)cc2)[C@H]1C(=O)N1C(=O)OC[C@H]1Cc1ccccc1` the composite z-score [1] was 0.632, the composite z-score [2] was 0.0187 and the composite z-score [3] was -0.369. The z-score [4] was 0.121 (inactive), the composite z-score [5] was 0.663 and the composite z-score [6] was 1.06. The composite z-score [7] was 0.365, the composite z-score [8] was 0.431 and the composite z-score [9] was 0.449. The composite z-score [10] was -0.0851, the composite z-score [11] was 0.606 and the z-score [12] was -3.77. The composite z-score [13] was 0.545, the composite z-score [14] was 1.35 and the composite z-score [15] was 0.307. The composite z-score [16] was 0.0215, the composite z-score [17] was -0.138 and the composite z-score [18] was 0.495. For the same compound, the composite z-score [19] was 0.848 and the composite z-score [20] was 0.485.
For `C=C(COC)/C(=C/C[C@H](OC(C)=O)c1ccc(OCCO)cc1)c1cc(C(=O)OC)ccc1OC`, the composite z-score [1] was 1.38, the composite z-score [2] was 0.0841 and the composite z-score [3] was -0.24. For the same compound, the z-score [4] was -0.195 (inactive), the composite z-score [5] was 1.48 and the composite z-score [6] was 0.416. For the same compound, the composite z-score [7] was 0.148, the composite z-score [8] was 0.924 and the composite z-score [9] was 0.468. It also gave a composite z-score [10] of 0.72, a composite z-score [11] of 0.697 and a z-score [12] of -1.13. The composite z-score [13] was 0.695, the composite z-score [14] was -0.24 and the composite z-score [15] was -0.845. The composite z-score [16] was -0.0792, the composite z-score [17] was -0.169 and the composite z-score [18] was 0.449. It also gave a composite z-score [19] of 2.13 and a composite z-score [20] of 0.0079.
